Here are results for one sequence from PMC7862700, “An all-to-all approach to the identification of sequence-specific readers for epigenetic DNA modifications on cytosine”.

Common to all, as to assay: DAPPL (digital affinity profiling via proximity ligation, sequencing); 10 mM Tris-HCl pH 7.5, 50 mM NaCl, 1 mM DTT, 4% glycerol, room temperature, 30 min; GST-TFs on glutathione beads, 16-mer random dsDNA library, 0.1% formaldehyde crosslink after washing; high values mean tight binding
For one test, the target named is T1, FEV (Homo sapiens, UniProt Q99581 1-238).
T1 sequence: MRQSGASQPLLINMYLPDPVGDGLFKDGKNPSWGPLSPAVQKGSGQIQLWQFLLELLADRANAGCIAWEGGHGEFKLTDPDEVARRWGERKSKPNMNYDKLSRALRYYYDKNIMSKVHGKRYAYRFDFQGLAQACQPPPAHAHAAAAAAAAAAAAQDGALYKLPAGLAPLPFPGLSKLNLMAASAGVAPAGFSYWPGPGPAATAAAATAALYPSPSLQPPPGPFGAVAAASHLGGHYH
The note with it: protein: recombinant; tags: N-terminal GST; dsDNA, one strand shown. The method in brief:
(§1)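 Binding signal is each hexamer's read frequency for a factor divided by its frequency in the tag-only sample. The factors were GST-fused human transcription factors from yeast, captured on glutathione beads, DNA-barcoded and pooled with that sample. Pools were incubated with 200 nmole of a random double-stranded 16-mer DNA library in Tris/NaCl/DTT/glycerol buffer at room temperature for 30 min, then washed, crosslinked with 0.1% formaldehyde, proximity-ligated with BsaI/T4 ligase (1 h, 37 °C), PCR-amplified and sequenced on an Illumina NextSeq500.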

Another test concerns the target ETV5 (Homo sapiens, UniProt P41161 1-510). The note with it: protein: recombinant; tags: N-terminal GST; dsDNA, one strand shown. The method, boiled down:
as §1

The target of a further test is HSF1 (Homo sapiens, UniProt Q00613 1-529). As to conditions: protein: recombinant; tags: N-terminal GST; chain copies: 3; dsDNA, one strand shown. The method, boiled down: as §1
Chain of HSF1 (Q00613 whole entry): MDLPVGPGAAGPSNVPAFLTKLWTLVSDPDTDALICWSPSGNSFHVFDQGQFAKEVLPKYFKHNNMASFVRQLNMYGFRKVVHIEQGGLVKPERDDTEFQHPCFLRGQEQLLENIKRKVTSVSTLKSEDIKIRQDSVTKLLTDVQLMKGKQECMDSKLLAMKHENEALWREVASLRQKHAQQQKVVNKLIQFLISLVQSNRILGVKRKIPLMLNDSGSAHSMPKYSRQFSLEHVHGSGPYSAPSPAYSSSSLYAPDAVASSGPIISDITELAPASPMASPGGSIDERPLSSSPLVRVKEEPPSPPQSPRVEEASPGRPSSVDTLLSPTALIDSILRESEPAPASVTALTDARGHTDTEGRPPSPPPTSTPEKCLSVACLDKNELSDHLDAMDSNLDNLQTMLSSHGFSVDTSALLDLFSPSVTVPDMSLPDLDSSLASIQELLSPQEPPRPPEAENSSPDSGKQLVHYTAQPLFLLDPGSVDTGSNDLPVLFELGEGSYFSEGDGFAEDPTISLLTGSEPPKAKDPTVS
For the next test, the target named is T2, SPIC (Homo sapiens, UniProt Q8N5J4 1-248).
T2 sequence: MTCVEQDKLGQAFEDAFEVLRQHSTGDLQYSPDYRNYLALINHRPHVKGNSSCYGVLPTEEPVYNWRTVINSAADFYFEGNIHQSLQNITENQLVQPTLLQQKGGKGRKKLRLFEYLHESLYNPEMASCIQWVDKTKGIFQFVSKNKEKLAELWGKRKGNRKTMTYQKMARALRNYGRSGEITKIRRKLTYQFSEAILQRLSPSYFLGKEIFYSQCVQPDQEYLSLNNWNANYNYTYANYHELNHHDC
As to conditions: protein: recombinant; tags: N-terminal GST; dsDNA, one strand shown. The method in brief: as §1

The next test deals with ELF4 (Homo sapiens, UniProt Q99607 1-663). The note with it: protein: recombinant; tags: N-terminal GST; dsDNA, one strand shown. The method in brief: as §1
Chain of ELF4 (Q99607 whole entry): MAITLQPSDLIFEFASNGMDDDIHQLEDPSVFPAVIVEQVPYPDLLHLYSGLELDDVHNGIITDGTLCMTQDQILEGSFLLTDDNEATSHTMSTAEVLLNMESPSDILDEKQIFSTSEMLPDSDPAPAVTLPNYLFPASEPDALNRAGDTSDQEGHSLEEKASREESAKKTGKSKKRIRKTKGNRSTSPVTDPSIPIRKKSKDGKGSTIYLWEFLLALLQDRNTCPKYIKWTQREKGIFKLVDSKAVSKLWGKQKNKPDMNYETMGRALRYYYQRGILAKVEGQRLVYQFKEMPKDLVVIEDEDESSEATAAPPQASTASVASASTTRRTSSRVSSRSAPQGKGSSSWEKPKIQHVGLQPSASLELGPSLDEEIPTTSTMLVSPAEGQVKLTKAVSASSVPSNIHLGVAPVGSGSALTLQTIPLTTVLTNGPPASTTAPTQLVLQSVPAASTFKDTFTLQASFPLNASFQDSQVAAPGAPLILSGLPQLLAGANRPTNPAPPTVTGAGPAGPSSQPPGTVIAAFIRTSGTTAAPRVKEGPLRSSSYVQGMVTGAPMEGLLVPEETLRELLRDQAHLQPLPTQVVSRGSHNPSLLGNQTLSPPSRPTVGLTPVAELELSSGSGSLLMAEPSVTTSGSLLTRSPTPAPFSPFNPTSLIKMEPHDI
For the next test, the target named is T3, ELK4 (Homo sapiens, UniProt P28324-2 1-405).
T3 sequence: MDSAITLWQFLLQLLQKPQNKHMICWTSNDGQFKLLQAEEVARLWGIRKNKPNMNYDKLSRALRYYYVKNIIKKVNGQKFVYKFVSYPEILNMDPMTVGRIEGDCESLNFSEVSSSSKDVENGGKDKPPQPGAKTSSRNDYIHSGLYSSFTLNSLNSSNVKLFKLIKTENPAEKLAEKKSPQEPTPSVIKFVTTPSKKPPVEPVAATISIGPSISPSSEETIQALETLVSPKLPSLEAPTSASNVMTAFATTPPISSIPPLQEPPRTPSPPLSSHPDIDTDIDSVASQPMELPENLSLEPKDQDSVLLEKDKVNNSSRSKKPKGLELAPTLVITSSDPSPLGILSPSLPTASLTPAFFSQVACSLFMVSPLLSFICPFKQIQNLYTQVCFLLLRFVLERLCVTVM
The note with it: protein: recombinant; tags: N-terminal GST; dsDNA, one strand shown. The method, boiled down: as §1

Another test addresses T4, ETV2 (Homo sapiens, UniProt O00321 1-342).
T4 sequence: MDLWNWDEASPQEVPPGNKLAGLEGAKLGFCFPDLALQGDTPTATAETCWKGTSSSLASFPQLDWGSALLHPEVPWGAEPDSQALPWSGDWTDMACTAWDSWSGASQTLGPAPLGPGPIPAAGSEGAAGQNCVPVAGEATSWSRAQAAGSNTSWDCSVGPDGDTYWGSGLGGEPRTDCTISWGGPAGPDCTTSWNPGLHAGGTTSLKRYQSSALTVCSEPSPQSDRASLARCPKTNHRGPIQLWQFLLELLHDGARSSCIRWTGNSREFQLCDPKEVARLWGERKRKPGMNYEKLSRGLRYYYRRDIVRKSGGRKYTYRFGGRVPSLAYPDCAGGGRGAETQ
As to conditions: protein: recombinant; tags: N-terminal GST; dsDNA, one strand shown. The method in brief:
as §1

In the next test the target is T5, ELF3 (Homo sapiens, UniProt P78545 1-371).
T5 sequence: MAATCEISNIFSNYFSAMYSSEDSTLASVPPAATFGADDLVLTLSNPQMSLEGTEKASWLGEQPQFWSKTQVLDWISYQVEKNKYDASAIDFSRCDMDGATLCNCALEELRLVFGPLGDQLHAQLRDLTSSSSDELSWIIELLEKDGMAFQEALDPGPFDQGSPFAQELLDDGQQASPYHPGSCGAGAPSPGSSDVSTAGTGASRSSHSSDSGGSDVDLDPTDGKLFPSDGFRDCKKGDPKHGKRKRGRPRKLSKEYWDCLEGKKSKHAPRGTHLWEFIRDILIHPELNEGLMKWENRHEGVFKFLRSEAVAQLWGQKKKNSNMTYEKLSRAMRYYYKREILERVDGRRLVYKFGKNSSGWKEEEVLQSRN
As to conditions: protein: recombinant; tags: N-terminal GST; dsDNA, one strand shown. The method, boiled down: as §1

For another test, the target named is CRX (Homo sapiens, UniProt O43186 1-299). The note with it: protein: recombinant; tags: N-terminal GST; dsDNA, one strand shown. The method in brief: as §1
Chain of CRX (O43186 whole entry): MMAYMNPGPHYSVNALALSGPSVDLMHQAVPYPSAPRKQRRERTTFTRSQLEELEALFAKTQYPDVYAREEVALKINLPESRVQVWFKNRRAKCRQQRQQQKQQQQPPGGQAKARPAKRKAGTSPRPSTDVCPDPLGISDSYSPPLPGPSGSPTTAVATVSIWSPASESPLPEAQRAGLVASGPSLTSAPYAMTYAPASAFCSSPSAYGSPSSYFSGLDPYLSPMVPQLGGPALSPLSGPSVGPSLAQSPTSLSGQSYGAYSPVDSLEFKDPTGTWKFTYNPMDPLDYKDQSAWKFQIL
For a further test, the target named is ETV1 (Homo sapiens, UniProt P50549 1-477). As to conditions: protein: recombinant; tags: N-terminal GST; dsDNA, one strand shown. The method, boiled down: as §1
Chain of ETV1 (P50549 whole entry): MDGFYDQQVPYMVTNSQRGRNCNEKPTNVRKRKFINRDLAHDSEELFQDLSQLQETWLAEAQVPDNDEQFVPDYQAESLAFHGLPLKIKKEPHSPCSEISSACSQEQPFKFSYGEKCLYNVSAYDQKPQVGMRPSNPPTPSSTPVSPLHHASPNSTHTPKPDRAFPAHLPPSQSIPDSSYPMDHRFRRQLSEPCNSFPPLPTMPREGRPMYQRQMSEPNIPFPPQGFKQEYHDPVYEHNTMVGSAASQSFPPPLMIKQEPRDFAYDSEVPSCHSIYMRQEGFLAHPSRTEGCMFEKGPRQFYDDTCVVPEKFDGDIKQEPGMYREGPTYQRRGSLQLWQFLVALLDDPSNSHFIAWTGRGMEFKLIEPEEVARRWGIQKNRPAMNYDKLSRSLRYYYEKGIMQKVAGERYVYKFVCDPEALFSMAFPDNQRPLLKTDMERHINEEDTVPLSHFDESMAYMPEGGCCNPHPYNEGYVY
Another test deals with T6, ERF (Homo sapiens, UniProt P50548 1-548).
T6 sequence: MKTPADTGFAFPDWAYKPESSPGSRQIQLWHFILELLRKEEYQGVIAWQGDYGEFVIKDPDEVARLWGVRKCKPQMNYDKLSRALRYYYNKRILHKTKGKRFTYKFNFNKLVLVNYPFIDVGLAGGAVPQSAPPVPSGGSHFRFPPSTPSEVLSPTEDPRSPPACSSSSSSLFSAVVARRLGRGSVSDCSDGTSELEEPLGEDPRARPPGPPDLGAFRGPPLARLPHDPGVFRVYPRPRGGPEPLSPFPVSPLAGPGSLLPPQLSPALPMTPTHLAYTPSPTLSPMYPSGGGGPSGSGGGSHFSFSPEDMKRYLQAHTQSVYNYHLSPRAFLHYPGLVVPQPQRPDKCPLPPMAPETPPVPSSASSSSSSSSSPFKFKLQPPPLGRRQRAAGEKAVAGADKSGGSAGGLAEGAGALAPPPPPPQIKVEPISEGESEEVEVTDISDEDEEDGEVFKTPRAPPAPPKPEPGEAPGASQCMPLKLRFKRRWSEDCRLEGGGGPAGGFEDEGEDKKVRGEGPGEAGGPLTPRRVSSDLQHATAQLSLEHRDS
The note with it: protein: recombinant; tags: N-terminal GST; dsDNA, one strand shown. The method in brief:
as §1

A further test concerns the target T7, ETV3L (Homo sapiens, UniProt Q6ZN32 1-361).
T7 sequence: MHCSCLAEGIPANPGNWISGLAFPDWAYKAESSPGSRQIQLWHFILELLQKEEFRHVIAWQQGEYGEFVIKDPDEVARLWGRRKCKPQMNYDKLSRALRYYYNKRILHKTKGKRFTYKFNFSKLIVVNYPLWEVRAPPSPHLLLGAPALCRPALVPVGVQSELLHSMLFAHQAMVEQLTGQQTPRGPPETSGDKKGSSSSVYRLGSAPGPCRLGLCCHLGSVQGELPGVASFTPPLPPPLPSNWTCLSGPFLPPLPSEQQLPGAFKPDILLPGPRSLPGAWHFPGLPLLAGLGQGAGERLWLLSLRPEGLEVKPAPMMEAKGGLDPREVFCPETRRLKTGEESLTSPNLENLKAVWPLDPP
The note with it: protein: recombinant; tags: N-terminal GST; dsDNA, one strand shown. The method, boiled down: as §1

The target of a further test is T8, ETS2 (Homo sapiens, UniProt P15036 1-469).
T8 sequence: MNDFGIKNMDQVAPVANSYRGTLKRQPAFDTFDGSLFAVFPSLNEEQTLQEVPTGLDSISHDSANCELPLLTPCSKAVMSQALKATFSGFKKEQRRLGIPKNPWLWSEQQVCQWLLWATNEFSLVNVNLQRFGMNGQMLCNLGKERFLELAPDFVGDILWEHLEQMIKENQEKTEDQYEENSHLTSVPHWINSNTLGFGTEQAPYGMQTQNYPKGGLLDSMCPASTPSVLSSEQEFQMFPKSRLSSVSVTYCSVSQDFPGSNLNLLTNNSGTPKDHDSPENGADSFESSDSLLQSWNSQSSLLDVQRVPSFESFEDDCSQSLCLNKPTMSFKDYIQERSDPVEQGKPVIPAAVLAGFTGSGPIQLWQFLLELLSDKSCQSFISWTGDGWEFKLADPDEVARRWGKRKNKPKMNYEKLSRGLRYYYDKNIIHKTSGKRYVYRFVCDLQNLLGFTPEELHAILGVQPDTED
The note with it: protein: recombinant; tags: N-terminal GST; dsDNA, one strand shown. The method, boiled down: as §1

The next test deals with T9, SPDEF (Homo sapiens, UniProt O95238 1-335).
T9 sequence: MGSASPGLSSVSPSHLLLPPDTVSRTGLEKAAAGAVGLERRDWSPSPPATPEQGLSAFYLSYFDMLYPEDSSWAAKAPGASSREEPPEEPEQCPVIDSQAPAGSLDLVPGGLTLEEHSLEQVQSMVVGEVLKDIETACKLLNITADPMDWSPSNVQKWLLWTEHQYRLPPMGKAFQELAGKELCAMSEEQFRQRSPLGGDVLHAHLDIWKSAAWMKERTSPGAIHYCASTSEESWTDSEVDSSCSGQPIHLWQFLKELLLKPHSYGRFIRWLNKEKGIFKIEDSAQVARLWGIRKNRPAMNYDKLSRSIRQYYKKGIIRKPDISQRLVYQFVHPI
The note with it: protein: recombinant; tags: N-terminal GST; dsDNA, one strand shown. The method in brief: as §1

In a further test the target is T10, ETV7 (Homo sapiens, UniProt Q9Y603 1-341).
T10 sequence: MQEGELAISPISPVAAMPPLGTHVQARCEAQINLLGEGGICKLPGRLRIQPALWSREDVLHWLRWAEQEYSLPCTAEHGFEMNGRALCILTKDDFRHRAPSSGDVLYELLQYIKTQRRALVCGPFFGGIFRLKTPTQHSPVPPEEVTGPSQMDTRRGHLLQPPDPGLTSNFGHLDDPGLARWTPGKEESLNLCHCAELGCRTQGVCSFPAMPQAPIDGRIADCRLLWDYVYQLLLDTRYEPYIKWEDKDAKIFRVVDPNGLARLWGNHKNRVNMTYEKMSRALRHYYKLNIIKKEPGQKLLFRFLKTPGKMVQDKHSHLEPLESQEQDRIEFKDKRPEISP
As to conditions: protein: recombinant; tags: N-terminal GST; dsDNA, one strand shown. The method in brief: as §1

For another test, the target named is T11, ELF5 (Homo sapiens, UniProt Q9UKW6-2 1-255).
T11 sequence: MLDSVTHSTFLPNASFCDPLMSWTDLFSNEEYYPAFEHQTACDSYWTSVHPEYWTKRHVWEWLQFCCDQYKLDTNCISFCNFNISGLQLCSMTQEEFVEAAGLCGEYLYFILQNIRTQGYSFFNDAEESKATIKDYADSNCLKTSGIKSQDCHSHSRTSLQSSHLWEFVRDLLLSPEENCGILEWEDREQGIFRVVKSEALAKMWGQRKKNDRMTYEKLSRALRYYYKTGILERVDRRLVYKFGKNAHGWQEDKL
The note with it: protein: recombinant; tags: N-terminal GST; dsDNA, one strand shown. The method in brief: as §1

In a further test the target is T12, ETV3 (Homo sapiens, UniProt P41162-2 1-143).
T12 sequence: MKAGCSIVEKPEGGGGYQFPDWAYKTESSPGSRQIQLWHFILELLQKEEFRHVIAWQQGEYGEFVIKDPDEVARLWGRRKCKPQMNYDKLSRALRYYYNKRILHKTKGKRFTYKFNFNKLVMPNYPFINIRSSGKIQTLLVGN
As to conditions: protein: recombinant; tags: N-terminal GST; dsDNA, one strand shown. The method, boiled down: as §1

A further test deals with ETV6 (Homo sapiens, UniProt P41212 1-452). The note with it: protein: recombinant; tags: N-terminal GST; dsDNA, one strand shown. The method in brief:
as §1

Chain of ETV6 (P41212 whole entry): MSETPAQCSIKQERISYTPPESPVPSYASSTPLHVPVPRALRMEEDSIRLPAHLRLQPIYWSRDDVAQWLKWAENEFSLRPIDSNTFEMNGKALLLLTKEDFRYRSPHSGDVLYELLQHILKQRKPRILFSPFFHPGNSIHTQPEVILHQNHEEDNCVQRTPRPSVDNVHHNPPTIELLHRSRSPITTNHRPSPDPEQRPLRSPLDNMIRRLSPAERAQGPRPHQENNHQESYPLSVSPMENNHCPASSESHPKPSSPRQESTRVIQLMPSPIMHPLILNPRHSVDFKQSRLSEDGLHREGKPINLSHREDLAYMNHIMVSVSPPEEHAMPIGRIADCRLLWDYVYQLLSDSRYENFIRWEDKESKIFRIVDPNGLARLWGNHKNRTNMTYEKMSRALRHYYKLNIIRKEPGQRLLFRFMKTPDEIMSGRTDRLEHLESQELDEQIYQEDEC
Chain of ETV5 (P41161 whole entry): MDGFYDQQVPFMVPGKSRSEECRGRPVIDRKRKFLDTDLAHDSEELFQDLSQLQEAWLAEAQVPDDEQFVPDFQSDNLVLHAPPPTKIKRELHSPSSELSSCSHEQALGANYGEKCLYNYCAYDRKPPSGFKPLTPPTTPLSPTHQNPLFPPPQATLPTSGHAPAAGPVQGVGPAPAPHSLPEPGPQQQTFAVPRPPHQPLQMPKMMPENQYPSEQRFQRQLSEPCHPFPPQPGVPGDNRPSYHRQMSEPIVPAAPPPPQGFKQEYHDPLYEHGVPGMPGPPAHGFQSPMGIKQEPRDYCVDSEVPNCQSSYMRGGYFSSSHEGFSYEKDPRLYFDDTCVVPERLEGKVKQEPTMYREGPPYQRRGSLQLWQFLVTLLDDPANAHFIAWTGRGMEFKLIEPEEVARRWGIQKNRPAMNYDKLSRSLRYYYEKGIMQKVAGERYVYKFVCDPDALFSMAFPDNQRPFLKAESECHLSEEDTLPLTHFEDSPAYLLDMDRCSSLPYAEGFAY

Consider CTCTGA, for which the binding signal with FEV is 1.23 fold enrichment (6-mer frequency, TF over GST control); with ETV5, 1.15 fold enrichment (6-mer frequency, TF over GST control); in the test with HSF1, 1.06 fold enrichment (6-mer frequency, TF over GST control); with SPIC it was 1.24 fold enrichment (6-mer frequency, TF over GST control); in the test with ELF4, 1.23 fold enrichment (6-mer frequency, TF over GST control); with ELK4, 1.15 fold enrichment (6-mer frequency, TF over GST control). In addition, the binding signal in the test with ETV2 is 1.12 fold enrichment (6-mer frequency, TF over GST control); with ELF3, 1.09 fold enrichment (6-mer frequency, TF over GST control); with CRX, 1.08 fold enrichment (6-mer frequency, TF over GST control); with ETV1, 1.3 fold enrichment (6-mer frequency, TF over GST control); with ERF, 1.22 fold enrichment (6-mer frequency, TF over GST control); in the test with ETV3L, 1.07 fold enrichment (6-mer frequency, TF over GST control). In addition, the binding signal with ETS2 was 1.25 fold enrichment (6-mer frequency, TF over GST control); with SPDEF, 1.11 fold enrichment (6-mer frequency, TF over GST control); with ETV7, 1.34 fold enrichment (6-mer frequency, TF over GST control); in the test with ELF5, 1.11 fold enrichment (6-mer frequency, TF over GST control); in the test with ETV3, 1.19 fold enrichment (6-mer frequency, TF over GST control); with ETV6, 1.16 fold enrichment (6-mer frequency, TF over GST control).
